From PubChem BioAssay AID1159580 (chemical genetic matrix, 2015)
Where “and” joins values, the source holds several entries; their conditions need not be identical. Identical values can stand only once. Hit rate of the full screen: of about 5,500 compounds, about 2,000 (36%) were called active. Another 18% or so got no clear call; they are omitted. No stated cut-off is given here; in the data, active means normalized growth mostly below about 0.91 (no sharp cut-off); inconclusive means no clear call, values can overlap the other calls; inactive means mostly above about 0.92. Some of the results follow.

Assay: chemical genetic growth profiling, strain panel (AID 1159580);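 further: tested at 20 µM; growth read once vehicle control cultures reached saturation at 30 °C; 1 = growth at the plate median or of vehicle wells; lower values mean less growth of the strain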
Settings: S. cerevisiae deletion strains, growth OD

Measured: normalized growth

COc1cc2cc3c4cc(OC)c(OC)cc4cc[n+]3c(C)c2cc1OC
inactive: locus YAL021C, strain ccr4, active compounds read low 1.05 | locus YAL026C, strain drs2, active compounds read low 1.03 | locus YAL030W, strain snc1, active compounds read low 1.01 | locus YBL061C, strain skt5, active compounds read low 1.02 | locus YBR009C, strain hhf1, active compounds read low 1.01 | locus YBR021W, strain FUR4, active compounds read low 1 | locus YBR023C, strain chs3, active compounds read low 1.01 | locus YBR171W, strain sec66, active compounds read low 1.03 | locus YBR229C, strain ROT2, active compounds read low 1.01 | locus YBR231C, strain swc5, active compounds read low 1 | locus YBR279W, strain paf1, active compounds read low 1.01 | locus YCL011C, strain gbp2, active compounds read low 1.01 | locus YCL016C, strain dcc1, active compounds read low 0.997 | locus YCL029C, strain bik1, active compounds read low 1.01 | locus YCL061C, strain MRC1, active compounds read low 1.01 | locus YCL069W, strain vba3, active compounds read low 1.01 | locus YCR088W, strain abp1, active compounds read low 1.01 | locus YDL005C, strain med2, active compounds read low 1.02 | locus YDL035C, strain GPR1, active compounds read low 0.998 | locus YDL040C, strain nat1, active compounds read low 0.992 | locus YDL074C, strain BRE1, active compounds read low 0.996 | locus YDL101C, strain DUN1, active compounds read low 1.01 | locus YDL134C, strain PPH21, active compounds read low 0.982 | locus YDL185W, strain tfp1, active compounds read low 1.02 | locus YDL192W, strain arf1, active compounds read low 1 | locus YDR001C, strain nth1, active compounds read low 1.01 | locus YDR069C, strain doa4, active compounds read low 1.02 | locus YDR101C, strain arx1, active compounds read low 1.01 | locus YDR137W, strain rgp1, active compounds read low 1.06 | locus YDR159W, strain sac3, active compounds read low 1 | locus YDR162C, strain NBP2, active compounds read low 0.999 | locus YDR195W, strain ref2 0.97 | locus YDR297W, strain sur2, active compounds read low 1.01 | locus YDR318W, strain mcm21, active compounds read low 0.987 | locus YDR334W, strain swr1, active compounds read low 1.02 | locus YDR335W, strain msn5, active compounds read low 1.01 | locus YDR388W, active compounds read low 1 | locus YDR392W, strain spt3, active compounds read low 0.848 | locus YDR502C, strain sam2, active compounds read low 0.987 | locus YEL003W, strain gim4, active compounds read low 1.01 | locus YEL037C, strain rad23, active compounds read low 1.01 | locus YEL061C, strain CIN8 (second series), active compounds read low 1.01 | locus YEL061C, strain CIN8, active compounds read low 1.01 | locus YER015W, strain faa2, active compounds read low 1.01 | locus YER016W, strain bim1, active compounds read low 1 | locus YER110C, active compounds read low 1.02 | locus YER111C, strain swi4, active compounds read low 1.03 | locus YER155C, strain BEM2 (second series), active compounds read low 0.97 | locus YER155C, strain BEM2, active compounds read low 1.01 | locus YER167W, strain BCK2, active compounds read low 1 | locus YFR010W, strain ubp6, active compounds read low 1.03 | locus YGL078C, strain dbp3, active compounds read low 0.997 | locus YGL086W, strain mad1, active compounds read low 1.03 | locus YGL167C, strain pmr1, active compounds read low 1.01 | locus YGL173C, strain kem1, active compounds read low 1.03 | locus YGL227W, strain vid30, active compounds read low 1.01 | locus YGL240W, strain doc1, active compounds read low 0.999 | locus YGL248W, strain PDE1, active compounds read low 0.997 | locus YGL253W, strain hxk2, active compounds read low 1.03 | locus YGR135W, strain pre9, active compounds read low 0.988 | locus YGR229C, strain SMI1, active compounds read low 1.01 | locus YGR252W, strain gcn5, active compounds read low 0.904 | locus YHR013C, strain ard1, active compounds read low 1.01 | locus YHR027C, strain rpn1, active compounds read low 1.04 | locus YHR030C, strain SLT2, active compounds read low 1.01 and 0.988 | locus YHR079C, strain IRE1 (second series), active compounds read low 1.02 | locus YHR079C, strain IRE1, active compounds read low 1 | locus YHR094C, strain hxt1, active compounds read low 1.01 | locus YHR129C, strain ARP1, active compounds read low 1 | locus YHR142W, strain chs7, active compounds read low 1.01 | locus YHR200W, strain rpn10, active compounds read low 0.994 | locus YIL066C, strain RNR3, active compounds read low 1.01 | locus YIL073C, strain SPO22, active compounds read low 1.01 | locus YIL125W, strain kgd1, active compounds read low 1.01 | locus YIR030C, strain dcg1, active compounds read low 1 | locus YJL092W, strain hpr5, active compounds read low 1.01 | locus YJL095W, strain BCK1 (second series), active compounds read low 1.01 | locus YJL095W, strain BCK1, active compounds read low 1.01 and 0.99 | locus YJL115W, strain asf1, active compounds read low 1.01 | locus YJL129C, strain trk1, active compounds read low 1.02 | locus YJL134W, strain LCB3, active compounds read low 1.01 | locus YJL154C, strain vps35, active compounds read low 1.01 | locus YJL164C, strain tpk1, active compounds read low 0.984 | locus YJL166W, strain qcr8, active compounds read low 1.02 | locus YJL168C, strain set2, active compounds read low 1.01 | locus YJL187C, strain SWE1 (second series), active compounds read low 0.991 | locus YJL187C, strain SWE1, active compounds read low 1.01
